The values that follow come from PubChem BioAssay AID2284140 (EPA ToxCast).

Calls of active or inactive are those of the source. Rule for the calls: active = hit-call score of the fitted dose curve at least 0.9, where 1 is the maximum; inactive = score below 0.9.

This assay has as its target Tyrosine-protein kinase SYK (Homo sapiens) (UniProt P43405). The experiment in a line: ERF_FR_ENZ_hSYK: Eurofins (ERF) Enzymatic Radiometric [Km ATP] KinaseProfiler LeadHunter Assay for human Syk Tyrosine Kinase. The method, then:
ERF_FR_ENZ_hSYK is a biochemical, single-readout assay that uses extracted gene-proteins in a cell-free assay. Measurements were taken 0.5 hour after chemical dosing in a 96-well plate. See Syk Human TK Kinase Enzymatic LANCE Assay [Km ATP], Cerep.ERF_FR_ENZ_hSYK is an assay component calculated from the ERF_FR_ENZ_hSYK assay. It is designed to measure enzyme activity using a type of enzyme reporter as detected by fluorescence intensity with LANCE technology.Data from the assay component ERF_FR_ENZ_hSYK was analyzed at the assay endpoint, ERF_FR_ENZ_hSYK, in the positive analysis fitting direction relative to DMSO as the negative control and baseline of activity. Using a type of enzyme reporter, loss-of-signal activity can be used to understand changes in enzymatic activity as they relate to gene SYK. To generalize the intended target to other relatable targets, this assay endpoint is annotated to the kinase intended target family, where the subfamily is spleen tyrosine kinase.
Syk (h) is incubated with 50 mM Tris pH 7.5, 0.1 mM EGTA, 0.1 mM Na3VO4, 0.1% […], 0.1 mg/ mL poly(Glu, Tyr) 4:1, 10 mM MgAcetate and [gamma-33P]-ATP (specific activity and concentration as required). The reaction is initiated by the addition of the Mg/ATP mix. After incubation for 40 minutes at room temperature, the reaction is stopped by the addition of phosphoric acid to a concentration of 0.5%. […]
With `O=C(/C=C/c1ccc(O)cc1)CC(=O)/C=C/c1ccc(O)cc1`, the result was inactive.
